According to PubChem BioAssay AID1259343 (VanderVen Lab, College of Veterinary Medicine, Cornell …, 2017):
Hit rate of the full screen: of about 6,200 compounds, about 2,900 (47%) were called active. Rule as the data show it: active = inhibition above about 50%; inactive = the rest. So high a share suggests a set chosen from earlier hits. This is one part of the list.

Assay: Mycobacterium tuberculosis growth inhibition, primary screen (AID 1259343)
Conditions: inhibition: at 10 µM, stronger effect = higher value; outcome: 10 uM

Which inhibition does the source give for `COc1ccc(-c2cc(Nc3ccc(NC(=O)OC(C)(C)C)cc3)ncn2)cc1` here?
Its inhibition is 4.04% (inactive).

For `Cc1cccc2cc(CNC(C)Cc3ccco3)c(Cl)nc12` (stereo not drawn), which inhibition is on record?
The inhibition was 24.3% (inactive).

For `CCc1cccc(NC(=O)Cn2nc3ccc(SC(C)C)nn3c2=O)c1`, which inhibition is on record?
The inhibition was 77.8% (active).

For `COc1cccc(C2CC2C(=O)Nc2cnc(C3CC3)nc2)c1` (stereo not drawn), which inhibition is on record?
The inhibition was 37.3% (inactive).

For `Cc1ccc(-c2c(C)nn3c(NCc4cccnc4)cc(C)nc23)cc1`, which inhibition is on record?
The inhibition was 30.6% (inactive).

With `CCCc1cc(=O)[nH]c(-n2nc(C)cc2NC(=O)CC)n1` as the molecule, how does the inhibition read?
Its inhibition is 100% (active).

For `CC(=O)Nc1cc(C)nn1-c1nc(C)c(C)c(=O)[nH]1`, which inhibition is on record?
Its inhibition is 101% (active).

With `O=C(c1ccc(C(F)(F)F)c(F)c1)N1CCC(Cc2ccc(-n3cccc3)cc2)CC1` as the molecule, how does the inhibition read?
Its inhibition is 63.9% (active).

For `CCCc1ccc(C(O)c2ncc(-c3cccc(C)c3)[nH]2)cc1` (stereo not drawn), which inhibition is on record?
The inhibition was 19.5% (inactive).

With `Cc1cccc2sc(N(Cc3ccccc3)C(=O)c3ccno3)nc12` as the molecule, how does the inhibition read?
Its inhibition is 35.8% (inactive).

For `N#CC(C#N)=NNc1ccc(SC(F)F)cc1`, which inhibition is on record?
The inhibition was 82.4% (active).

For `CCc1ccc(C(=O)NCc2ccc(C#N)cc2)o1`, which inhibition is on record?
The inhibition was 12.2% (inactive).

With `O=C(NCC1(c2ccccc2)CC1)c1cc(Cl)ccc1O` as the molecule, how does the inhibition read?
The inhibition was 94.2% (active).

Which inhibition does the source give for `O=C1N=C2OC=C(C(=O)Nc3ccc(-n4cccn4)cc3)N2CCN1` here?
Its inhibition is 60.6% (active).

With `Cc1cnc(C(=O)NCCc2ccccc2C)cn1` as the molecule, how does the inhibition read?
The inhibition was 94.4% (active).

For `Cn1ccsc1=NC(=O)CCN1c2ccccc2Sc2ccccc21`, which inhibition is on record?
The inhibition was -5.61% (inactive).

Which inhibition does the source give for `CC(=NNC(=S)NC(C)C)c1ccc2c(c1)Nc1ccccc1S2` here?
Its inhibition is 20.4% (inactive).

With `CCc1c(C)c(C#N)c2[nH]c3ccccc3n2c1=S` as the molecule, how does the inhibition read?
The inhibition was 40.8% (inactive).

For `Cn1cnc([N+](=O)[O-])c1Sc1ncnc2nc[nH]c12`, which inhibition is on record?
The inhibition was 56.7% (active).

With `O=c1ccc(-c2ccc(F)cc2)nn1Cc1cccc(C(F)(F)F)c1` as the molecule, how does the inhibition read?
Its inhibition is 35.1% (inactive).

With `Cc1nc(SC(C)C(=O)NC(N)=O)c2c(C)c(C)sc2n1` (stereo not drawn) as the molecule, how does the inhibition read?
Its inhibition is -7.75% (inactive).

For `Clc1ccc(CSc2nnc(-c3ccco3)o2)c(Cl)c1`, which inhibition is on record?
Its inhibition is -6.93% (inactive).

Which inhibition does the source give for `Nc1c(C(=O)CCC(=O)O)oc2ccc(Cl)cc12` here?
The inhibition was 20.1% (inactive).

With `CCOC(=O)c1cc([N+](=O)[O-])nn1Cc1ccc(Cl)c(Cl)c1` as the molecule, how does the inhibition read?
The inhibition was 19.4% (inactive).

For `CC1Cc2cc(-c3cc(CC(=O)NCCC4=CCCCC4)no3)ccc2O1` (stereo not drawn), which inhibition is on record?
The inhibition was 73.2% (active).

Which inhibition does the source give for `Nc1nc2c3ccccc3nc(-c3ccccc3)n2n1` here?
Its inhibition is 83.3% (active).

For `Cc1cc(CC(=O)NC2CC2c2ccc(Br)cc2)no1` (stereo not drawn), which inhibition is on record?
The inhibition was 13.2% (inactive).

Which inhibition does the source give for `CC(NS(=O)(=O)CC1CCCCC1)c1cc2ccccc2o1` (stereo not drawn) here?
The inhibition was 91.2% (active).

For `COc1cc(F)ccc1Oc1ccc2c(C3CC3)noc2n1`, which inhibition is on record?
The inhibition was 47.7% (inactive).

With `CNc1ccc(C(=O)N2CCOC(COc3ccc(Cl)c(C)c3)C2)cc1` (stereo not drawn) as the molecule, how does the inhibition read?
Its inhibition is 53% (active).

For `Cc1ccc(-n2c(-c3ccc(Cl)cc3)cc(C(=O)N3CCN(c4cccc(Cl)c4)CC3)c2C)cc1`, which inhibition is on record?
The inhibition was 33.6% (inactive).

With `COc1ccc(C=CC(=O)c2ccc3ccccc3c2)cc1` as the molecule, how does the inhibition read?
Its inhibition is 60.1% (active).

With `COc1cccc(-c2cnnc(N3CCC(OCc4ccccc4)CC3)n2)c1` as the molecule, how does the inhibition read?
The inhibition was 30.1% (inactive).

With `FC(F)(F)c1ccc(C2C=C(c3cccs3)Nc3nnnn32)cc1` (stereo not drawn) as the molecule, how does the inhibition read?
The inhibition was 87.3% (active).

Which inhibition does the source give for `O=[N+]([O-])c1nn(-c2ccc3c(c2)OCCO3)n(O)c1=NC1CCCCCC1` here?
The inhibition was 62.8% (active).

With `C=CCN=c1scc(-c2ccc(C)c(C)c2)n1N=Cc1cccnc1` as the molecule, how does the inhibition read?
Its inhibition is -28% (inactive).

Which inhibition does the source give for `c1ccc(Cn2nnc3c(Sc4ncco4)ncnc32)cc1` here?
Its inhibition is 68.9% (active).

Which inhibition does the source give for `CCNC(=O)CSc1nnc(-c2ccccc2)o1` here?
Its inhibition is 92.3% (active).

Which inhibition does the source give for `CCCc1nnc(-c2cc3ccccc3n2C)o1` here?
Its inhibition is 69% (active).

Which inhibition does the source give for `C=CCN(CC=C)C(=O)CSc1nc(N)cc(=O)[nH]1` here?
Its inhibition is -27.6% (inactive).

Which inhibition does the source give for `Cc1ccc2oc(CN3CCN(c4cc(N)nc(N)n4)CC3)c(C)c2c1` here?
The inhibition was 34.6% (inactive).

With `COc1ccc(Nc2nc3cc(Cl)ccc3o2)cc1Cl` as the molecule, how does the inhibition read?
Its inhibition is 21.2% (inactive).

For `O=S(=O)(Nc1nc2ccccc2nc1Nc1ccccc1)c1ccc(Br)s1`, which inhibition is on record?
Its inhibition is 80.6% (active).

Which inhibition does the source give for `O=C(Nc1ccc(F)cc1F)N1CCC(Cc2ccc(-n3cccc3)cc2)CC1` here?
Its inhibition is 51% (active).

With `Cc1noc(-c2ccc(N3CC[C@@H](c4ccc5c(c4)OCO5)[C@H](O)C3)nc2)n1` as the molecule, how does the inhibition read?
The inhibition was 12.9% (inactive).

Which inhibition does the source give for `CN(C)c1ccc(N=C2N=C(Nc3ccc(N(C)C)cc3)c3ccccc32)cc1` here?
The inhibition was 44.8% (inactive).

For `Clc1ccccc1-c1nc2c(NCCc3ccccc3)nccc2[nH]1`, which inhibition is on record?
The inhibition was 60.4% (active).

Which inhibition does the source give for `Cc1csc(C(C#N)=Cc2cccc(O)c2)n1` here?
Its inhibition is 88.7% (active).

For `Cc1ccccc1C1c2[nH]c3ccccc3c2CCN1C(=O)c1cccc(C#CC(C)(C)O)c1` (stereo not drawn), which inhibition is on record?
Its inhibition is -3.93% (inactive).

Which inhibition does the source give for `Cc1cc(-c2nc3c(C)cccc3o2)ccc1NC(=O)C(C)C` here?
The inhibition was 58.5% (active).

With `CC(=O)c1ccc(N2CCCC2)cc1OCc1cccc(C)c1` as the molecule, how does the inhibition read?
Its inhibition is 36.7% (inactive).

For `C/C=C/C(=O)Nc1cc(C)nn1-c1nc(C)cc(=O)[nH]1`, which inhibition is on record?
The inhibition was 101% (active).

Which inhibition does the source give for `CN(C)S(=O)(=O)c1ccc(CNc2cc(F)ccc2Cl)o1` here?
The inhibition was -3.01% (inactive).

Which inhibition does the source give for `O=C(Nc1ccc([N+](=O)[O-])cc1)c1ccc(Br)s1` here?
Its inhibition is 91.6% (active).

For `Fc1ccccc1-c1nnc(-c2ccc3c(c2)OCO3)o1`, which inhibition is on record?
Its inhibition is -0.93% (inactive).

Which inhibition does the source give for `Cc1noc(-c2cccs2)c1C(=O)NCCOc1ccccc1` here?
The inhibition was -3.83% (inactive).

With `CC(C)NC(=O)c1ccc(OCc2cccs2)cc1` as the molecule, how does the inhibition read?
Its inhibition is -17.8% (inactive).

Which inhibition does the source give for `CC(C)c1ccc(NC(=O)CCN2CCN(CC3CCCO3)CC2)cc1` (stereo not drawn) here?
The inhibition was 83.5% (active).

For `COc1ccc(C(=O)NC(C)c2ccc(Cl)cc2Cl)cc1` (stereo not drawn), which inhibition is on record?
Its inhibition is 55.6% (active).

With `C=CCN(CC(O)COc1ccccc1)CC1CC(c2ccccc2)=NO1` (stereo not drawn) as the molecule, how does the inhibition read?
The inhibition was 20.8% (inactive).

For `CC(C)(C)CC(C)(C)c1ccc(O)c(Cc2ccc(Cl)cc2Cl)c1`, which inhibition is on record?
Its inhibition is 72.6% (active).

For `CC(CCc1ccccc1)N=c1c([N+](=O)[O-])nn(-c2ccccc2)n1O` (stereo not drawn), which inhibition is on record?
The inhibition was 102% (active).

Which inhibition does the source give for `Cc1ccc(CC(=O)Nc2ccccc2OC2CCCC2)s1` here?
Its inhibition is 10.8% (inactive).
